Screens (PubChem)
Hits are enriched below; roughly 9.4% of the tested compounds scored in any of these assays.
SMN2 splice up: qHTS Assay for Enhancers of SMN2 Splice Variant Expression | HEK293 SMN2-luciferase splicing reporter, luminescence, 30-36 h | Potency, µM (doses to about 46.1 µM), without a hit: at the top dose activity change, positive = activation, most hits filed as activators | actives 2.8% (n = 210,000) | AID 1458, 2008; also: % of control where 0% means no effect; nearly all actives have a fitted effect of over 55% in size
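HEK293 cells carry an SMN2 […]–luciferase reporter in which exon 7 inclusion puts luciferase in frame. Cells were plated 10-12 h before compound addition, then incubated 30-36 h at 37C. ONE-Glo luminescence was read; sodium butyrate at 4.5 mM final served as control.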
ELG1 genotoxic: qHTS screen for small molecules that induce genotoxicity in human embryonic kidney (HEK293T) cells expressing luciferase-tagged ELG1. actives 1.3% (n = 330,000). HEK293T ELG1-luciferase reporter, luminescence, 16 h. Potency, µM (highest dose often 46 µM), for inactives: at the highest dose activity change, positive = activation, actives largely listed as activators; also: % of control where 0% means no effect; nearly all actives have a fitted effect of over 60% in size
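DMSO vehicle served as control against compound-treated ELG1-luciferase HEK293T cells; exposure lasted 16 hr at 37 °C and 5% CO2, followed by ONE-Glo luminescence detection after 30 min.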
FLuc counter: qHTS profiling assay for firefly luciferase inhibitor/activator using purifed enzyme and Km concentrations of substrates (counterscreen for miR-21 project) | purified FLuc, Km substrates, luminescence inhibition | Potency, µM (highest dose often 57.5 µM), for inactives: top-dose activity change, negative = inhibition, usual class: inhibitors | actives 6.9% (n = 360,000) | AID 588342, 2011;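 also: plate controls were vehicle for no effect and reference inhibitor for full effect; nearly all actives have a fitted effect of over 55% in size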
Target sequence (P08659 whole entry, looked up): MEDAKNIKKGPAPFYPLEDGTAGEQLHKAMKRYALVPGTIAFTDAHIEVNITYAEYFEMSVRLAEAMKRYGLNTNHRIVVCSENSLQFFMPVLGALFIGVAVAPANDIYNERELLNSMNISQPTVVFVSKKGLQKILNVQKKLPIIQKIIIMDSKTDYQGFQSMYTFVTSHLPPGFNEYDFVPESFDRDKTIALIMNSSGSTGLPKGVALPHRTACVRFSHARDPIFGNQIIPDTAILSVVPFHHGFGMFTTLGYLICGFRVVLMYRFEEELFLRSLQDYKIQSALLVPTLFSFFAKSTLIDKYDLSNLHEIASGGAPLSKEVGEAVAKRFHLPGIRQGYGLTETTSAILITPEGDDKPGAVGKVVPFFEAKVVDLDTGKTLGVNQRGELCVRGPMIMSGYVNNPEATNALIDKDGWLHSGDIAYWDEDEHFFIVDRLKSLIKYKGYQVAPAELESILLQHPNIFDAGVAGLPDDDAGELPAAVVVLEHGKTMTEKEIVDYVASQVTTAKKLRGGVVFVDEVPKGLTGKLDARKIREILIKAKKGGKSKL
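Purified P. pyralis luciferase, 10 nM final, with Km-level 10 uM D-luciferin and 10 uM ATP in 50 mM Tris acetate pH 7.5, 10 mM Mg acetate, 0.01% Tween-20, 0.05% BSA; 6-point qHTS titration about 60 µM downward; luminescence read.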
Rab9 prom act: qHTS Assay for Rab9 Promoter Activators; Huh7 Rab9 promoter-luciferase reporter, luminescence, 24 h; Potency, µM (doses to about 9.22 µM), for inactives: at the highest dose activation, negative = inhibition, usual class: activators; actives 2.8% (n = 320,000); also: % of control where 0% means no effect; nearly all actives have a fitted effect of over 60% in size
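Cells were plated at 1500 per well in reduced-serum medium with 10% FBS and left 2 h. Compound in DMSO was then added for 24 h at 37 °C. Reporter signal was read by luminescence after 10 min with luciferase detection reagent.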
ELG1 repair inh: qHTS screen for small molecules that inhibit ELG1-dependent DNA repair in human embryonic kidney (HEK293T) cells expressing luciferase-tagged ELG1; HEK293T ELG1-luciferase reporter, luminescence, 16 h; DNA damage induced by 5-fluorouridine; Potency, µM (highest dose often 46.1 µM), for inactives: at the highest dose activity change, negative = inhibition, hits mostly inhibitors; actives 2.3% (n = 330,000); AID 504467, 2011; also: % is scaled to controls: 0 for no effect and ±100 for the full control effect; nearly all actives have a fitted effect of over 55% in size
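5-Fluorouridine DNA damage + compound/DMSO, 2,000 cells/well, 16 h, 37 °C/5% CO2. ONE-Glo, 30 min RT, luminescence. Readout = decrease in reporter signal.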
NPC1 promoter act: qHTS Assay for NPC1 Promoter Activators; Huh7 NPC1 promoter luciferase reporter, 24 h; Potency, µM (top dose mostly 9.22 µM), for the others: at the top dose activation, actives largely listed as activators; actives 2.4% (n = 320,000); AID 485313, 2010; also: % of control where 0% means no effect; nearly all actives have a fitted effect of over 60% in size
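Compounds in DMSO were transferred onto Huh7 NPC1-luciferase reporter cells pre-incubated 2 h; after 24 h at 37 °C, Amplite reagent was dispensed and luminescence recorded 10 min later.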
Starred values were filed as active, the others as inactive; ? = inconclusive; / = no result shown; ! = repeats disagree; [ ] = another dose, or the depositor's remark. Calls follow the shape of the dose curve; as a rule, active = well fitted curve in the direction sought with a large enough effect; inconclusive = small, poorly fitted or top-dose-only effect, or another doubt; inactive = no such curve, though single readings can be large; an effect the other way counts as inactive or inconclusive. Potency is read from the fitted curve at half-maximal effect.

SMILES	SMN2 splice up	ELG1 genotoxic	FLuc counter	Rab9 prom act	ELG1 repair inh	NPC1 promoter act
Cc1cc(NC(=O)c2ccccc2)n(-c2nc3ccccc3[nH]2)n1	-13%	?	0%	-4%	-9%	-9%
CCOC(=O)c1cc(-c2ccc(F)cc2)n(CCC(=O)Nc2ccccc2OC)c1C	/	/	-4%	/	/	/
Cc1ccc(S(=O)(=O)Nc2cc(Cl)c3oc4c(c3c2)CCCC4)cc1	-28%	/	?	/	/	/
CN(C)c1ccc(NC(=O)CCCc2ccccc2)cc1	16µM*	0.92µM*	2.4µM*	1.6µM*	?	4µM*
Cn1c(-c2ccc(F)cc2)cnc1SCC(=O)Nc1ccccc1	0%	-6%	-3%	-13%	?	-4%
CC(C)=CC(=O)Nc1ccc(S(=O)(=O)Nc2onc(C)c2C)cc1	/	0%	-11%	5%	3%	-4%
COc1ccc(-c2nc(CSCC(=O)NCCC(C)C)c(C)o2)cc1OC	3%	/	-6%	/	/	/
COC(=O)c1ccc(NC(=O)c2ccc(NS(=O)(=O)c3cccc4cccnc34)cc2)cc1	/	4%	17µM*	1%[1.84 µM]	-2%	1%
CC(=O)NS(=O)(=O)c1ccc(NC(=O)c2cc(-c3ccc(C)c(C)c3)nc3ccccc23)cc1	2%	3%	1.3µM*	10%	?	13%
CC(C)c1ccc(C(=O)NNC(=O)C2C3CCC(C3)C2C(=O)O)cc1 (stereo not given)	/	4.6µM*	7.6µM*	1.3µM*	?	0.5µM*
CCN1C(=S)SC(=O)C1=C1C=C(C)N(CCO)C(C)=C1	-17%	5.2µM*	7.6µM*	1.4µM*	?	1.3µM*
COc1ccc(-c2cc(=O)c3cc(C)ccc3[nH]2)cc1	7.1µM*	13µM*	1.7µM*	3.2µM*	?	3.2µM*
Cc1cccc(/C(N)=N/OC(=O)C23CC4CC(CC(C4)C2)C3)c1	-30%	?	4.3µM*	?	?	19%
CCCN(CCC)C(=O)Cn1c(=O)n(-c2ccccc2)c(=O)c2c3c(sc21)CCCC3	-1%	/	-3%	/	/	/
COc1ccc(CN2CCN(C(=O)c3ccco3)CC2)cc1	-17%	-6%	-1%	-7%	-10%	-3%
COc1ccc(-c2cn3cc(C)ccc3n2)cc1F	0.56µM*	?	0.24µM*	0.35µM*	?	0.35µM*
CCOC(=O)c1cnc2ccccc2c1Nc1ccc(N2CCOCC2)cc1	-8%	/	-12%	/	/	/
COC(=O)CCNC(=O)c1ccc2nc(Cc3ccc(OC)c(OC)c3)oc2c1	/	19%	17µM*	?	?	?
O=C(c1cnn(C(=O)CN2CCCC2=O)c1)c1ccccc1O	/	-4%	0%	-2%	-16%	-3%
CCN(c1ccccc1)S(=O)(=O)c1ccc(Cl)c(NC(=O)COC(=O)c2cccc(OC)c2O)c1	-8%	-1%	3%	1%	-2%	-2%
Clc1ccccc1-c1nnc(CNC2CC2)o1	-3%	4%	-2%	9%	?	-3%
Cc1[nH]n(-c2ccccc2)c(=O)c1CCOC(=O)c1cccc(C(F)(F)F)c1	-13%	1%	5%	3%	-3%	2%
Cc1ccc(-c2onc(C)c2C)cc1S(=O)(=O)NCc1cccs1	/	/	-10%	/	/	/
COc1cccc(-c2nc(CC(=O)O)cs2)c1OC	12%	3%	-19%	-2%	?	0%
CS(=O)(=O)c1ccc2sc(NC(=O)c3cc4ccccc4o3)nc2c1	/	2%	2.7µM*	?	?	?
SMILES	SMN2 splice up	ELG1 genotoxic	FLuc counter	Rab9 prom act	ELG1 repair inh	NPC1 promoter act
O=C(Nc1ccc(Cc2ccncc2)cc1)c1ccco1	19%	16%	19µM*	?	?	?
CC(=C/C=C/C(C)=C/C=C/C=C(C)/C=C/C=C(C)/C=C/C(=O)O)/C=C/C(=O)O	-2%	/	/	/	/	/
Cc1nnc(NC(=O)CSCc2cc(=O)c3ccccc3[nH]2)s1	/	/	-2%	-2%	/	-5%
O=C(c1ccc2oc(CCc3ccccc3)nc2c1)N1CC[C@H](O)C1	/	?	?	1.4µM*	?	3.5µM*
Cc1nn(-c2cccc([N+](=O)[O-])c2)c(N)c1-c1ccccc1	13µM*	17%	15µM*	2.5µM*	?	?
O=C(Cc1ccccc1)Nc1cc2c(cc1Cl)OCCCO2	/	?	17µM*	2.8µM*	?	3.2µM*
O=C(NCc1ccco1)c1ccc(Oc2ccccc2)cc1	0%	?	24µM*	16%	?	14%
CCOc1cc(S(=O)(=O)n2cc(-c3ccc(F)cc3)c(N)n2)cc(OCC)c1OCC	15%	-22%	1%	-4%	15µM*	-9%
COc1cc(/C=N/Nc2cc(C)nc(N)n2)ccc1O	/	?	9.5µM*	-4%	?	2%
CCOC(=O)c1ccc(OCC2c3cc(OC)c(OC)cc3CCN2C(=O)Cc2ccc(F)cc2)cc1 (stereo not given)	/	/	-7%	/	/	/
CCN(C[C@H]1N[C@@](Cc2ccccc2)(C(=O)OC)[C@H]2C(=O)N(Cc3ccccc3)C(=O)[C@@H]12)S(=O)(=O)c1ccc(C(F)(F)F)cc1	/	0%	/	/	-19%	/
CC1CCc2nc(NC(=O)C3CCCO3)sc2C1 (stereo not given)	2µM*	1.2µM*	2.1µM*	0.5µM*	?	0.5µM*
Cc1ccc(C(=O)COC(=O)CCC(=O)Nc2ccc(Oc3ccccc3)cc2)cc1	-6%	/	-3%	/	/	/
Cc1cc2sc3nc(=O)n(-c4ccccc4)c(=O)n3c2cc1C	/	?	17µM*	3.2µM*	?	?
O=S(=O)(Nc1cccc2ccccc12)c1ccccc1	/	2%	-6%	8%	?	5%
Cc1ccc(CO/N=C/c2c(O)cc(C)oc2=O)cc1	-1%	1%	?	-5%	13%	-5%
O=C(COc1ccccc1)Nc1ccncc1	/	-1%	-10%	-3%	-5%	-2%
COc1ccc(N=Nc2n(C)c3ccccc3[n+]2C)cc1	/	0.92µM*	0.076µM*	?	?	0.71µM*
CCCn1cnc2cc(NC(=O)c3cccs3)ccc21	16µM*	12%	11µM*	2.8µM*	?	?
CCN(CC)CCNC(=O)C1CCN(c2cc(C)nc3c(-c4ccc(Cl)cc4)c(C)nn23)CC1	4%	/	-6%	/	/	/
NC(N)=NC(=O)c1nc(Cl)c(N2CCCCCC2)nc1N	8%	16µM*	4.3µM*	?	?	?
